A number with no mark means an inactive call. Results filed as inconclusive are left out. A call without a number means that no potency is given here. Calls of active or inactive are those of the source. Calls come from the whole dose curve; as a rule, active = well fitted curve in the direction sought with a large enough effect; inconclusive = small, poorly fitted or top-dose-only effect, or another doubt; inactive = no such curve, though single readings can be large; an effect the other way counts as inactive or inconclusive. Where a SMILES comes first, the peptide text is derived from it. The star is where a group is joined. Cbz = O=C(OCc1ccccc1)*; CH2F = FC*
What was measured:
[1] = biological target: Glutathione peroxidase 1 (Homo sapiens) (UniProt P07203); assay: Primary qHTS Assay for Inhibitors of Recombinant Selenoprotein Glutathione Peroxidase 1 (GPX1) (AID 1845191); note: nearly all actives have a fitted effect of over 65% in size
Chain of Glutathione peroxidase 1 (Homo sapiens) (P07203 whole entry, looked up): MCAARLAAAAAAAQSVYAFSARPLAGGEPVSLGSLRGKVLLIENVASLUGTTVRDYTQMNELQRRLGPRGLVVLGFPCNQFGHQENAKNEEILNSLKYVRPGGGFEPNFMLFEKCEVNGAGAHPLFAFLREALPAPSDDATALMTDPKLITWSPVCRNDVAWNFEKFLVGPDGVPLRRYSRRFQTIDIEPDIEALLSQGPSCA
Procedure, shortened: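 10 nM GPX1 + cpd, 30 min RT; start w/ 1 mM GSH, 0.5 mM cumene hydroperoxide, 0.5 mM NADPH, 100 nM GR, 0.01% BSA; buffer 50 mM Tris-HCl pH 7.5, 2 mM EDTA, 150 mM NaCl; Fl 340/450, 0 & 15 min.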

[2] = biological target: Phospholipid hydroperoxide glutathione peroxidase GPX4 (Homo sapiens) (UniProt P36969); assay: Primary qHTS Assay for Inhibitors of Recombinant Selenoprotein Glutathione Peroxidase 4 (GPX4) (AID 1845192); note: series mostly up to about 50 µM; nearly all actives have a fitted effect of over 65% in size
Chain of Phospholipid hydroperoxide glutathione peroxidase GPX4 (Homo sapiens) (P36969 whole entry, looked up): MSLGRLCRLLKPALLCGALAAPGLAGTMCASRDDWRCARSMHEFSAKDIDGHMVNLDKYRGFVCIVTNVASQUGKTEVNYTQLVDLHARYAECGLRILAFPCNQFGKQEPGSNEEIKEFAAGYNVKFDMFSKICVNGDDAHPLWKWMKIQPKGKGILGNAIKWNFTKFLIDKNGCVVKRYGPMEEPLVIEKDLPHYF
Procedure, shortened: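 NADPH consumption, followed by fluorescence at 340/450 nm between 0 and 15 min, reports GPX4 activity via coupled glutathione reductase (100 nM). Enzyme 200 nM was pre-exposed to compound 30 min; 0.5 mM cumene hydroperoxide and 1 mM GSH served as substrates.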

[3] = biological target: Luciferin 4-monooxygenase (Photinus pyralis) (UniProt P08659); assay: Primary firefly luciferase (FLuc) qHTS assay for identification of artifact compounds. (AID 1845220); note: nearly all actives have a fitted effect of over 60% in size; note: potency is the fitted concentration of half-maximal effect; for activity change, negative = inhibition: series mostly up to about 54 µM
Procedure, shortened: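 FLuc 10 nM; luciferin 10 uM; ATP 10 uM; Tris-acetate pH 7.6, Mg-acetate 10 mM; 15 min RT preincubation; 5 min reaction; luminescence.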

[4] = Primary fluorescence-based thiol-reactive (MSTI) qHTS assay for identification of artifact compounds. (AID 1845221); note: nearly all actives have a fitted effect of over 65% in size; note: potency is the fitted concentration of half-maximal effect;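 for activity change, negative = thiol reactive: series mostly up to about 54 µM; thiol-reactive compounds lower the probe fluorescence signal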
Procedure, shortened: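 Compounds were incubated 1 h at room temperature in the dark with the MSTI probe (4 uM) in PBS pH 7.4, 2% DMSO. Signals were normalized between Acetyl-MSTI and MSTI.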

C/C=C(/C)C(=O)OC1C2OC2C2(CO2)C2C3OC(=O)C(C)C3CCC12C (configuration not stated)
Potency [1]: inactive | Potency [2]: inactive | Potency [3]: inactive | Potency [4]: inactive

CSCC[C@H](NC(=O)[C@H](CO)NC(=O)[C@H](CCC(=O)O)NC(C)=O)C(=O)N[C@H](C=O)CC(=O)O (Ac-ESMD-aldehyde)
Potency [1]: inactive | Potency [2]: inactive | activity change, negative = inhibition [3]: -5.86% [at 11.6 µM] | activity change, negative = thiol reactive [4]: 10.4% [at 11.5 µM]

CC1(C)CC[C@]2(C(=O)O)[C@H](O)C[C@]3(C)C(=CCC4[C@@]5(C)CC[C@H](O[C@@H]6OC[C@@H](O)[C@H](O)[C@H]6O)[C@@](C)(C(=O)O)C5CC[C@]43C)[C@@H]2C1 (some centres not stated)
Potency [1]: inactive | Potency [2]: inactive | Potency [3]: inactive | Potency [4]: inactive

Fc1cccc(CN(C2=NCCN2)c2c(Cl)cccc2Cl)c1
Potency [1]: inactive | Potency [2]: inactive | Potency [3]: inactive | Potency [4]: inactive

CCCO[C@@H]1O[C@H](CO)[C@@H](O)[C@H](O)[C@H]1O[C@@H]1OC[C@@H](O)[C@H](O)[C@H]1O
Potency [1]: inactive | Potency [2]: inactive | Potency [3]: inactive | Potency [4]: inactive

On1ncc(C2CCNCC2)c1-c1cccc(-c2ccccc2)c1
Potency [1]: inactive | Potency [2]: inactive | Potency [3]: inactive | Potency [4]: inactive

C=C1C[C@]23C[C@H]1CC[C@H]2[C@]1(C)CC[C@H](O)[C@@](C)(C(=O)O)[C@H]1[C@@H]3C(=O)O
Potency [1]: inactive | Potency [2]: inactive | Potency [3]: inactive | Potency [4]: inactive

CC/C=C\C(O)C(O)C1=C(C)C(=O)C2(O1)C(=O)NC(OC)(C(=O)c1ccccc1)C2O (configuration not stated)
Potency [1]: inactive | Potency [2]: inactive | Potency [3]: inactive | Potency [4]: 4.62 µM (active)

C=CC(C)(O)CC/C=C(\C)C(=O)O[C@@H]1[C@@H](O)[C@H](OC(C)(C=C)CC/C=C(\C)C(=O)O[C@@H]2O[C@H](CO)[C@@H](O)[C@H](O)[C@H]2O)O[C@H](CO)[C@H]1OC(=O)/C(C)=C/CCC(C)(O)C=C (some centres not stated)
Potency [1]: inactive | Potency [2]: inactive | activity change, negative = inhibition [3]: 0.429% [at 11.6 µM] | activity change, negative = thiol reactive [4]: 71.6% [at 11.5 µM]

CC1C2=CC(=O)OC2(O)CC2C1C(O)CC1C(C)(CO)CCCC21C (configuration not stated)
Potency [1]: inactive | Potency [2]: inactive | Potency [3]: inactive | Potency [4]: inactive

CC1(C)COC(=O)[C@@H]1O[C@@H]1O[C@H](CO)[C@@H](O)[C@H](O)[C@H]1O
Potency [1]: inactive | Potency [2]: inactive | Potency [3]: inactive | Potency [4]: inactive

COc1ccc(CC(=O)NCc2ccccc2-c2ccccc2C(=O)NCCc2cccnc2)cc1
Potency [1]: inactive | Potency [2]: inactive | Potency [3]: inactive | Potency [4]: inactive

CC(C)=CCc1c(O)cc2oc3cc(C)cc(O)c3c2c1C
Potency [1]: inactive | Potency [2]: inactive | Potency [3]: 12 µM (active) | Potency [4]: 4.74 µM (active)

O=C(/C=C/c1ccc(O)c(O)c1)O[C@@H]1[C@@H](O)[C@H](OC2CCCCC2O)O[C@H](CO)[C@H]1O (some centres not stated)
Potency [1]: inactive | Potency [2]: inactive | Potency [3]: inactive | Potency [4]: 2.92 µM (active)

C=C1CC[C@H]2[C@@](C)(CCC(OC3OC(CO)C(O)C(O)C3O)[C@@]2(C)CO)C1C(=O)CC1=CCOC1=O (some centres not stated)
Potency [1]: inactive | Potency [2]: inactive | Potency [3]: inactive | Potency [4]: 3.27 µM (active)

C=C(C)[C@@H]1CC[C@]2(C(=O)O)CC[C@]3(C)C(CCC4[C@]5(C)C(CC[C@]43C)C(C)(C)[C@@H](O)[C@@H]5C(=O)O)C12 (some centres not stated)
Potency [1]: inactive | Potency [2]: inactive | Potency [3]: inactive | Potency [4]: inactive

CC(C)(O)C1CCC2(C)CCCC(C)(O)C2C1 (configuration not stated)
Potency [1]: inactive | Potency [2]: inactive | Potency [3]: inactive | Potency [4]: inactive

COC(=O)CC[C@H](NC(=O)[C@H](CC(C)C)NC(=O)OCc1ccccc1)C(=O)N[C@@H](Cc1cnc[nH]1)C(=O)N[C@@H](CC(=O)OC)C(=O)CF (Cbz-LE(OMe)HD(OMe)-CH2F)
Potency [1]: inactive | Potency [2]: inactive | activity change, negative = inhibition [3]: 1.89% [at 11.6 µM] | activity change, negative = thiol reactive [4]: 12.6% [at 11.5 µM]

COc1cccc(OC)c1-c1cc(C(=O)N[C@@H](CC(C)C)C(=O)O)nn1-c1ccnc2cc(Cl)ccc12
Potency [1]: inactive | Potency [2]: inactive | Potency [3]: inactive | Potency [4]: inactive

Cc1ccc(Cl)cc1N(CC(=O)Nc1c(F)cccc1F)S(C)(=O)=O
Potency [1]: inactive | Potency [2]: inactive | Potency [3]: inactive | Potency [4]: inactive

CC1(C(=O)O)CCCC2(C)C3CCC4CC3(CCC12)CC4(O)CO (configuration not stated)
Potency [1]: inactive | Potency [2]: inactive | Potency [3]: inactive | Potency [4]: inactive

N#CC1C(=O)N=C(c2cc(Cl)ccc2O)C=C1c1cc(OCc2ccccc2)cc(OCc2ccccc2)c1 (configuration not stated)
Potency [1]: inactive | Potency [2]: inactive | Potency [3]: inactive | Potency [4]: inactive

COc1cc(O)c2c(c1Cl)CC(C)OC2=O (configuration not stated)
Potency [1]: inactive | Potency [2]: inactive | Potency [3]: inactive | Potency [4]: inactive

Reference: PubChem BioAssay (NCATS)
